Laboratory results as given in the supplement of paper PMC11732987, “Enantioselective OTUD7B fragment discovery through chemoproteomics screening and high-throughput optimisation” (Communications Chemistry, 2025).

The compounds below were run against T1, VCPIP1 (UniProt Q96JH7) (assay: log2 ratio of Biotin-Ahx-Ub-VS probe labelling (fragment/DMSO); higher = less target engagement (more negative = stronger competition), active = hit call of the paper (q ≤ 0.05, log2 ratio ≤ -1)). Conditions: compound concentration: 200 uM; treatment time: 3 h.
T1 sequence (whole entry): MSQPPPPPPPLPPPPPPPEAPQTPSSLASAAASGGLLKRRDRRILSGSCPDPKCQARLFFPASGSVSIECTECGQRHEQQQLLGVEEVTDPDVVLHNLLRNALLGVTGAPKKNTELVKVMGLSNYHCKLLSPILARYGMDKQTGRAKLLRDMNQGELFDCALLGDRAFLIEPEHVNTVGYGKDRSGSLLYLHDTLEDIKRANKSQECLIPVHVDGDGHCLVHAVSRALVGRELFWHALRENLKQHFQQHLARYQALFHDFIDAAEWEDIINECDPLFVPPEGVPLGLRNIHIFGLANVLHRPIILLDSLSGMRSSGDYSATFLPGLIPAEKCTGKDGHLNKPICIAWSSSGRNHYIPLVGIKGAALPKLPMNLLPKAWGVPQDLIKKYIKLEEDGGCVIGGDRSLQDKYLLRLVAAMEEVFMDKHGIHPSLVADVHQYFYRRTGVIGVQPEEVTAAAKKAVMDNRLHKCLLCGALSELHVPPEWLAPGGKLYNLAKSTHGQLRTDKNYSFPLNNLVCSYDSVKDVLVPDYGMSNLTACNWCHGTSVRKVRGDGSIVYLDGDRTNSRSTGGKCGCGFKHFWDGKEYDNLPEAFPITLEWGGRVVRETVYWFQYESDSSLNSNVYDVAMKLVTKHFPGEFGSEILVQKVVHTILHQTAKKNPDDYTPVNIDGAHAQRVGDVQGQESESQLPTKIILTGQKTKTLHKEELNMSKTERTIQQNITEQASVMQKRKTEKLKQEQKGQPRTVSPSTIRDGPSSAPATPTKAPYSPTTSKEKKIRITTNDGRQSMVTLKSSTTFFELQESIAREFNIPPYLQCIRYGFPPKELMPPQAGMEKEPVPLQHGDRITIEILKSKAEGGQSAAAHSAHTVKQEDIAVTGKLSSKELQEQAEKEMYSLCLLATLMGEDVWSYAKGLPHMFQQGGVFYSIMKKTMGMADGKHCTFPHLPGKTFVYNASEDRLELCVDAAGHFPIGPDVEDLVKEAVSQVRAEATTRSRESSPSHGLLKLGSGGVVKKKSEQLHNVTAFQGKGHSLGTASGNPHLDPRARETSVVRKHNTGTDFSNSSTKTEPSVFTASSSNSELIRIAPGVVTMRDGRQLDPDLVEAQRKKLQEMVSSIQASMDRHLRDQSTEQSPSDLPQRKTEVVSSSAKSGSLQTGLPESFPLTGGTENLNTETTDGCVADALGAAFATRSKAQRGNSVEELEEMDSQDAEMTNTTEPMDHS
Experimental: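 Competitive ABPP in HEK293T cell lysate. Lysates were treated with each chloroacetamide fragment at 200 µM for 3 h, then with Biotin-Ahx-Ub-VS (0.5 µM, 1 h), NeutrAvidin-enriched and analysed by diaPASEF LC-MS/MS. Protein LFQ was median-normalised; average log2 ratio is fragment/DMSO from an unpaired t-test (n=3 treated, n=44 DMSO). Hits: q ≤ 0.05, log2 ratio ≤ -1, unique peptides ≥ 2.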
For `Cl.O=C(CCl)NC1(c2ncccn2)CCC1`, the “log2 ratio of Biotin-Ahx-Ub-VS probe labelling” value (“log2 ratio” for short) was -0.136 (inactive). For `CN(C)C(=O)c1ccc(CNC(=O)CCl)cc1`, the “log2 ratio” value was -0.952 (inactive). In the case of `Cc1cc(C(=O)NC2CCN(C(=O)CCl)CC2)no1`, the “log2 ratio” value is reported as -0.548 (inactive). With `Cc1noc(N2CCN(C(=O)CCl)CC2)n1.Cl` the “log2 ratio” value was 0.15 (inactive). For `Cc1nnc(C(NC(=O)CCl)c2ccccc2)n1C` (stereo not given), the “log2 ratio” value was 0.452 (inactive). With `CC1(NC(=O)CCl)CCS(=O)(=O)C1` (stereo not given) the “log2 ratio” value was -0.848 (inactive). In the case of `O=C(CCl)NCc1cccc(N2CCCC2=O)c1`, the “log2 ratio” value is reported as -1.04 (active). For `Cc1ncc2c(n1)CCN(C(=O)CCl)C2`, the “log2 ratio” value was 0.323 (inactive). In the case of `O=C(CCl)Nc1ccc(Cl)c(F)c1`, the “log2 ratio” value is reported as -1.86 (active). `O=C(CCl)N[C@H]1CCS(=O)(=O)c2ccccc21` was tested, and the “log2 ratio” value was -0.862 (inactive). `O=C(CCl)N1CCOCC1C1CC1` (stereo not given) was tested, and the “log2 ratio” value was -0.493 (inactive). `Cc1ccc(C)c(Oc2ccc(CNC(=O)CCl)cn2)c1.Cl` was tested, and the “log2 ratio” value was -1.8 (active). In the case of `Cc1cccc(NC(=O)CCl)c1C`, the “log2 ratio” value is reported as -0.666 (inactive). In the case of `O=C(CCl)N1CCC(O)(Cc2ccc(F)cc2)C1` (stereo not given), the “log2 ratio” value is reported as -2.24 (active). With `CCC1c2ccsc2CCN1C(=O)CCl` (stereo not given) the “log2 ratio” value was -0.892 (inactive). In the case of `Cc1ccc(CNC(=O)CCl)nc1C.Cl`, the “log2 ratio” value is reported as -2.09 (active). With `O=C(CCl)Nc1ccc(N2CCCC2=O)cc1` the “log2 ratio” value was -1.2 (active). In the case of `Cl.O=C(CCl)N1CCn2ncc(O)c2C1`, the “log2 ratio” value is reported as -0.764 (inactive). In the case of `O=C(CCl)N1CCOC(CCc2ccccc2)C1` (stereo not given), the “log2 ratio” value is reported as -2.79 (active). `N#Cc1cnn(-c2ccccc2)c1NC(=O)CCl` was tested, and the “log2 ratio” value was -2.18 (active). In the case of `Cl.Cn1cnc2cc(CNC(=O)CCl)ccc21`, the “log2 ratio” value is reported as -1.11 (active). `O=C(CCl)NCc1ccc(Cl)cc1` was tested, and the “log2 ratio” value was -1.16 (active). For `Cc1cccc(C)c1NC(=O)CCl`, the “log2 ratio” value was -0.74 (inactive). `O=C(CCl)N1CCCCCC1c1ncon1` (stereo not given) was tested, and the “log2 ratio” value was -0.233 (inactive). In the case of `CN1c2ccccc2C(NC(=O)CCl)CS1(=O)=O` (stereo not given), the “log2 ratio” value is reported as -2.14 (active). For `COCC1C=CCCN1C(=O)CCl` (stereo not given), the “log2 ratio” value was -0.426 (inactive). For `O=C(CCl)N1CCC(C(=O)N2CCCC2)CC1`, the “log2 ratio” value was -0.191 (inactive). With `O=C(CCl)NC1CCC(C(F)(F)F)CC1` (stereo not given) the “log2 ratio” value was -1.35 (active). With `O=C(CCl)NCC1(c2ccccc2)CC1` the “log2 ratio” value was -2.43 (active). `O=C(CCl)NC(Cn1ccccc1=O)c1ccccc1` (stereo not given) was tested, and the “log2 ratio” value was -0.334 (inactive). For `O=C(CCl)Nc1nc(-c2cccs2)cs1`, the “log2 ratio” value was -2.02 (active). For `O=C(CCl)N1CCc2sccc2C1`, the “log2 ratio” value was -0.819 (inactive). In the case of `O=C(CCl)N1CCN(C(=O)N2CCCCC2)CC1`, the “log2 ratio” value is reported as -0.906 (inactive). With `CCc1c[nH]c(CNC(=O)CCl)n1.Cl` the “log2 ratio” value was -0.554 (inactive). With `Cl.O=C(CCl)N1CCCC(c2ncc[nH]2)C1` (stereo not given) the “log2 ratio” value was -0.387 (inactive). In the case of `O=C(CCl)NCc1ccc2c(c1)OCO2`, the “log2 ratio” value is reported as -2 (active). `O=C(CCl)NC1CCC2(CC1)OCCO2` was tested, and the “log2 ratio” value was -0.827 (inactive). With `COCC[C@@H](NC(=O)CCl)c1ccccc1` the “log2 ratio” value was -0.654 (inactive). `N#Cc1ccccc1N1CCN(C(=O)CCl)CC1` was tested, and the “log2 ratio” value was -1.53 (active). In the case of `CCN(Cc1ccc(C#N)cc1F)C(=O)CCl`, the “log2 ratio” value is reported as -0.594 (inactive).
